Sfp PPTase inh: Sfp phosphopantetheinyl transferase inhibition. Potency, µM, for inactives: largest response in the series, negative = inhibition, usual class: inhibitors. hit rate 3.5% among 310,000. AID 1490. Biochemical Sfp PPTase activity, qHTS;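 also: the enzyme is Sfp with the accession as filed and its product quenches rhodamine fluorescence; potency is read from the fitted curve at half-maximal effect; 0% = enzyme reaction without inhibitor and -100% = no enzyme wells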
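Compounds were incubated with enzyme (final 15 nM) for 15 min at room temperature before substrate addition started the reaction. Fluorescence at 525 nm excitation, 598 nm emission was recorded immediately and after 30 minutes.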
CCT modulator: changes cytosolic chaperonin activity; purified chaperonin ATPase assay, HTRF ADP detection, 30 min; activity change, % (test concentration not listed), hits read low; hit rate 0.3% among 360,000; AID 651819; in the data active = activity change below about -30%
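We incubate TRiC, 40 or 20 nM final, with library compounds at 76 uM and 10 uM ATP for 30 min at 37 °C. ADP formed is detected with Transcreener HTRF reagents after 30 min at room temperature.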
G9a inh: G9a (human) methyltransferase inhibition; G9a H3K9 monomethylation, AlphaScreen, 2 h; Potency, µM (top dose mostly 102 µM), for inactives: at the top dose activity, negative = inhibition, actives largely listed as inhibitors; hit rate 8.8% among 350,000; AID 504332; also: potency is read from the fitted curve at half-maximal effect; nearly all actives have a fitted effect of over 75% in size
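Readings reflect AlphaScreen signal from monomethyl-H3K9 antibody detection. HMT at 20 nM; substrate b-H3K9 500 nM; cofactor SAM 20 uM; 2 h RT reaction; compounds tested as titrations in qHTS with 15 min preincubation.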
VDR inhibitor: blocks the human vitamin D receptor. VDR-SRC2-3 peptide fluorescence polarization, 2 h. Potency, µM, for inactives: max response, negative = inhibition, actives largely listed as inhibitors. hit rate 0.93% among 400,000. AID 504847; also: potency is read from the fitted curve at half-maximal effect
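Measured by FP: displacement of SRC2-3 coactivator peptide from VDR by library compounds, following a two-hour ambient incubation.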
PLK1 PBD block: PLK1 (human) polo-box domain binding inhibition; Potency, µM, for the others: max response, negative = inhibition, hits mostly inhibitors; AID 720504; hit rate 2.8% among 360,000; Plk1 PBD binding of FITC phosphopeptide, fluorescence polarization; also: potency is read from the fitted curve at half-maximal effect; series mostly up to about 57 µM; nearly all actives have a fitted effect of over 65% in size
Target sequence (P53350 whole entry, looked up, the tested form may be a part): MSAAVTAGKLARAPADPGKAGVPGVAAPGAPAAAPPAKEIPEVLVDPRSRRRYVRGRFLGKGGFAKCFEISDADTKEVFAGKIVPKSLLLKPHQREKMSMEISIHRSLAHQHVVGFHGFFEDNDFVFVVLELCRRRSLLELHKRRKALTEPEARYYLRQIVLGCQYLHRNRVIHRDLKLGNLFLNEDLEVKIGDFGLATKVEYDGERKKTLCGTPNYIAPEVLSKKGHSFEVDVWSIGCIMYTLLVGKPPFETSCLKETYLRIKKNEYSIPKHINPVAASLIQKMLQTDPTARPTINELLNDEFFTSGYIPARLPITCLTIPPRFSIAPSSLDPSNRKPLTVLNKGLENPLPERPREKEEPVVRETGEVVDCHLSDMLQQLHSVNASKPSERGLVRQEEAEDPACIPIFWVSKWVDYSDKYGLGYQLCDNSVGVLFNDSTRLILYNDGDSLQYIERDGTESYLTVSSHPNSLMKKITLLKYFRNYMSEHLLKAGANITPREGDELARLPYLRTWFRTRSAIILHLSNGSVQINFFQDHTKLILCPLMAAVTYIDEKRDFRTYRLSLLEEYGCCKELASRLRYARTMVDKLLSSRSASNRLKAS
Mm-Cpn inhibitor: inhibitors of Methanococcus maripaludis chaperonin TRiC (MmCpn) | purified Mm-Cpn ATPase, ADP Transcreener TR-FRET | Potency, µM (highest dose often 76.9 µM), for the others: at the top dose activity, negative = inhibition, usual class: inhibitors | hit rate 0.031% among 330,000 | AID 504842; also: potency is read from the fitted curve at half-maximal effect; nearly all actives have a fitted effect of over 80% in size
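Compound-treated chaperonin, 25 nM final, turns over 10 uM ATP at 37°C for 30 min following a 10 min preincubation; ADP generated competes with ADP-d2 for Eu-cryptate antibody, lowering FRET.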
* marks the source's active call; other numbers are inactive results; ? = inconclusive; . = no result given; ! = repeats disagree; [ ] = dose if it differs, or a comment. Most compounds without a hit are left out; they make up all but 10% or so of the library. Unless noted, calls follow the shape of the dose curve; as a rule, active = well fitted curve in the direction sought with a large enough effect; inconclusive = small, poorly fitted or top-dose-only effect, or another doubt; inactive = no such curve, though single readings can be large; an effect the other way counts as inactive or inconclusive. Unless noted, % is scaled to controls: 0 for no effect and ±100 for the full control effect.

SMILES	Sfp PPTase inh	CCT modulator	G9a inh	VDR inhibitor	PLK1 PBD block	Mm-Cpn inhibitor
CCN(CC)C(=O)c1cc([N+](=O)[O-])cc2c1-c1ccc([N+](=O)[O-])cc1C2=C(C#N)C#N	70.8µM*	-0.2	50.1µM*	25.1µM*	9.47µM*	1.2%
N/C(=N\OC(=O)N1c2ccccc2Sc2ccccc21)c1ccccc1	-13.6%	-5.0	44.7µM*	6.7%	-13.3%	-4.5%
Cc1cc(NC(=O)c2cc(Cl)ccc2Cl)ccc1-c1cc2ccccc2oc1=O	.	.	-35.6%[59 µM]	-28.2%	.	.
COc1ccc(C2=CSC3=C(C(=O)c4cccc(S(=O)(=O)N(C)C)c4)CCN23)cc1	0.9%	-1.0	8.91µM*	-4.9%	-11.6%	1.5%
CN(C)S(=O)(=O)c1ccc2nnn(O)c2c1	-4.5%	2.2	-48.9%	79.4µM*	10.6µM*	-3.3%
NC(CSCc1ccccc1Cl)C(=O)O (stereo not drawn)	?	-2.6	35.5µM*	-7.7%	-29.4%	1.6%
CSc1ncc2c(n1)-c1ccccc1N(Cc1ccccc1C)S2(=O)=O	.	.	22.7%[59 µM]	0.1%	.	.
O=C(COC(=O)/C=C/c1ccc([N+](=O)[O-])cc1)Nc1ccc2[nH]c(=O)[nH]c2c1	.	-3.5	50.1µM*	10.2%	-13.6%	-2.8%
O=C(CC1CCCCC1)N=C1SC2CS(=O)(=O)CC2N1c1ccccc1 (stereo not drawn)	12.0%	-8.0	35.5%	-14.1%	26.7µM*	0.6%
Cc1ccc(N2C(=O)c3cccc4c(C(=O)O)ccc(c34)C2=O)cc1	19.0%	.	-50.9%	.	-3.9%	-4.2%
O=C(Nc1ccccc1)Nc1ccc(O)c2ccccc12	.	-2.4	.	50.1µM*	?	.
CCOc1ccc(CNn2cnnc2)cc1	13.1%	0.6	13.1%[59 µM]	?	26.7µM*	0.1%
Cc1cccc(-n2c(SCc3ccc([N+](=O)[O-])cc3)nnc2-c2c[nH]c3ccccc23)c1	24.8%	-0.7	44.7µM*	-1.8%	-19.1%	-0.8%
O=C1C(=Cc2cccs2)Oc2ccccc21	.	-2.8	.	-9.5%	1.2%	.
CCCc1nc2c(sc3nc4c(cc32)COC(C)(C)C4)c(=O)n1CCN(C)C	10.7%	0.5	15.8%[12.7 µM]	-12.7%	9.2%	-1.1%
CCCCc1c2ccccc2nc2[nH]c3ccccc3c12	14.9%	.	.	.	.	.
O=c1[nH]c(/C=C\c2cccc(F)c2)nc(O)c1[N+](=O)[O-]	3.0%	-6.2	?	39.8µM*	0.4%	-0.8%
CCOc1ccc(OCC(=O)Nc2cc3c(cc2C(=O)O)OCCCO3)cc1	?	1.9	14.1µM*	-17.9%	?	-0.4%
CC(=O)NC(Cc1c[nH]c2ccccc12)C(=O)NCc1ccco1 (stereo not drawn)	5.6%	1.4	8.8%	26.7%	-10.1%	1.4%
COc1cc(C(=O)Sc2ccc(C)cc2)cc(OC)c1OC	-13.5%	0.5	.	-17.8%	-9.3%	1.5%
COc1ccccc1/C=C/C=N/N1CCN(Cc2ccc(Cl)cc2)CC1	-22.1%	-1.1	?	-18.5%	5.4%	2.5%
CCN1CCc2c(sc(NC(=O)c3ccc(S(=O)(=O)N(C)C4CCCCC4)cc3)c2C(N)=O)C1	.	.	?	3.1%	.	.
COc1ccc(NS(=O)(=O)c2ccc3nc(COc4ccc(Cl)c(C)c4)[nH]c3c2)cc1	36.2%	1.3	44.7µM*	3.7%	-18.9%	0.4%
Cc1cc(-c2ccccc2)nc2cc(C(=O)NCc3ccco3)nn12	?	0.6	50.1µM*	?	-12.9%	-3.6%
CCOC(=O)c1[nH]c2ccccc2c1NC(=S)Nc1cccc(C)c1C	?	-2.9	44.7µM*	-14.3%	-16.6%	-8.8%
SMILES	Sfp PPTase inh	CCT modulator	G9a inh	VDR inhibitor	PLK1 PBD block	Mm-Cpn inhibitor
CSCCC1NC2(C(=O)Nc3c(Cl)cccc32)[C@@H]2C(=O)N(C3CCCC3)C(=O)[C@H]12 (stereo partly drawn)	21.5%	-1.7	70.8µM*	12.2%	-2.1%	-3.0%
Fc1ccc(-n2c(-c3ccc4ccccc4n3)n[nH]c2=S)cc1	22.7%	-0.4	0.5%	-17.1%	-9.9%	0.7%
C=CCC(C)(O)c1ccc(OC)cc1 (stereo not drawn)	-4.5%	.	.	-1.6%	.	.
COCCOC(=O)c1c(C)nc(SCC(=O)Nc2cccc3ccccc23)c(C#N)c1-c1ccco1	7.94µM*	-2.1	-30.4%[59 µM]	-5.9%	-7.0%	-0.9%
CC(C)(C)NC(=O)COC(=O)c1ccc(Cl)cc1O	18.4%	3.3	-31.0%	22.7%	-2.0%	1.1%
CCCC(C)c1nnc(NC(=O)C2CCCO2)s1 (stereo not drawn)	12.6µM*	-2.8	?	-17.5%	29.9µM*	0.6%
Cc1cc(C)n(-c2cc(C(=O)O)cc(C(=O)O)c2)n1	9.2%	0.5	-0.8%	10.1%	-7.0%	-11.6%
O=C(Nc1ccccc1C(=O)OCc1cc(=O)n2nc(C3CC3)sc2n1)c1cccc(F)c1	.	.	13.2%[59 µM]	9.4%	.	.
Cc1cc(C)c(S(=O)(=O)NCC(c2ccc(N(C)C)cc2)N2CCc3ccccc32)c(C)c1 (stereo not drawn)	.	.	11.2µM*	-7.7%	.	.
C/C=C/OC(=O)NC(c1ccccc1)[C@]1(C(C)=O)CCCC1=O (stereo partly drawn)	5.9%	.	.	.	.	.
O=Nc1ccc(NOC(=O)c2ccccc2)cc1	1.2%	-3.2	0.7%[59 µM]	-7.4%	-4.3%	0.4%
CCOc1ccc(N=C(/C(C(=O)C(=O)N2CCOCC2)=C(\O)c2ccccc2)c2ccccc2)cc1	4.3%	0.5	50.1µM*	-20.2%	-10.6%	0.2%
CCCCC1(Br)C(=O)N(c2ccccc2)N(c2ccccc2)C1=O	.	-3.1	?	70.8µM*	?	-0.3%
Cc1cc(NC(=O)COc2ccccc2)cc(-c2nc3ccccc3o2)c1O	.	.	-34.9%[59 µM]	-0.9%	.	.
CC(=O)c1c(O)cccc1O	25.1µM*	.	.	-16.8%	.	.
Cc1ccc(Nc2nc(=O)c3cccnc3s2)cc1	8.3%	-1.3	-9.5%[59 µM]	21.8%	-4.6%	0.4%
NCCC[C@@H](CC(=O)N[C@@H]1CCCC[C@H]1C(=O)N[C@H](CC(=O)N[C@@H](CCC(=O)O)CC(=O)O)Cc1c[nH]c2ccccc12)NC(=O)C[C@H](Cc1ccccc1)NC(=O)[C@@H]1CNCC[C@H]1N	-14.8%	.	.	-18.4%	.	.
Cc1ccnc(SC2CC(=O)N(c3ccc([N+](=O)[O-])cc3)C2=O)n1 (stereo not drawn)	1.8%	-2.4	35.5µM*	5.9%	-16.0%	?
CC1CC(=O)C2=C(C1)Nc1ncnn1C2c1ccccc1 (stereo not drawn)	-4.4%	-0.7	-24.9%[0.0925 µM]	-6.5%	0.9%	1.1%
C[C@]12CC[C@H]3c4ccc(OC[C@H]5CO5)cc4CC[C@H]3[C@H]1CC[C@@H]2O	-11.3%	.	.	.	.	.
O=C(c1ccco1)N1CCC2(CC1)CN(c1cccc(-c3ccccc3)c1)C2	?	.	31.3%[12.7 µM]	?	.	.
O=C(c1ccco1)N1CCN(C(=O)c2ccc(CS(=O)c3ccc(Br)cc3)o2)CC1 (stereo not drawn)	.	0.9	.	.	-16.2%	.
CCN=C1S/C(=C/c2ccc(-c3ccc(F)cc3)o2)C(=O)N1CC	56.2µM*	-1.1	35.5µM*	-18.7%	-3.6%	-8.3%

Bioassay records from PubChem BioAssay.
